From PubChem BioAssay
Inconclusive results are not listed. Activity calls are given as the source filed them.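 Rule for the calls, unless noted: active = cell viability at or below a set limit in both duplicate runs, the limit being the all-compound median minus 4 SD (cut at about 23% in these data, passing the limit was not always enough); inconclusive = no clear call, values can overlap the other calls; inactive = the rest.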

Assays:
[1] = Her2 expression decrease, cell viability multiplex – SKBR3 breast tumor cells, AlphaScreen, ATP viability, primary screen (AID 461;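 active = Her2 level under about 52% in both replicate screens, with viability over 70% of control, limit read from the data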;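 for Her2 level: lower value means less Her2 protein in the cells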;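 for viability: percent of carrier control wells set as 100% viability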); details: SKBR3 Her2 protein level, 18-24 h, measured here: SKBR3 viability, ATP luminescence, at 10 µM
[2] = target: Receptor tyrosine-protein kinase erbB-2 (Homo sapiens) (UniProt P04626); test: as above; details: 18-24 h, at 10 µM, stronger effect = lower value
Receptor tyrosine-protein kinase erbB-2 (Homo sapiens), sequence (P04626 whole entry, looked up): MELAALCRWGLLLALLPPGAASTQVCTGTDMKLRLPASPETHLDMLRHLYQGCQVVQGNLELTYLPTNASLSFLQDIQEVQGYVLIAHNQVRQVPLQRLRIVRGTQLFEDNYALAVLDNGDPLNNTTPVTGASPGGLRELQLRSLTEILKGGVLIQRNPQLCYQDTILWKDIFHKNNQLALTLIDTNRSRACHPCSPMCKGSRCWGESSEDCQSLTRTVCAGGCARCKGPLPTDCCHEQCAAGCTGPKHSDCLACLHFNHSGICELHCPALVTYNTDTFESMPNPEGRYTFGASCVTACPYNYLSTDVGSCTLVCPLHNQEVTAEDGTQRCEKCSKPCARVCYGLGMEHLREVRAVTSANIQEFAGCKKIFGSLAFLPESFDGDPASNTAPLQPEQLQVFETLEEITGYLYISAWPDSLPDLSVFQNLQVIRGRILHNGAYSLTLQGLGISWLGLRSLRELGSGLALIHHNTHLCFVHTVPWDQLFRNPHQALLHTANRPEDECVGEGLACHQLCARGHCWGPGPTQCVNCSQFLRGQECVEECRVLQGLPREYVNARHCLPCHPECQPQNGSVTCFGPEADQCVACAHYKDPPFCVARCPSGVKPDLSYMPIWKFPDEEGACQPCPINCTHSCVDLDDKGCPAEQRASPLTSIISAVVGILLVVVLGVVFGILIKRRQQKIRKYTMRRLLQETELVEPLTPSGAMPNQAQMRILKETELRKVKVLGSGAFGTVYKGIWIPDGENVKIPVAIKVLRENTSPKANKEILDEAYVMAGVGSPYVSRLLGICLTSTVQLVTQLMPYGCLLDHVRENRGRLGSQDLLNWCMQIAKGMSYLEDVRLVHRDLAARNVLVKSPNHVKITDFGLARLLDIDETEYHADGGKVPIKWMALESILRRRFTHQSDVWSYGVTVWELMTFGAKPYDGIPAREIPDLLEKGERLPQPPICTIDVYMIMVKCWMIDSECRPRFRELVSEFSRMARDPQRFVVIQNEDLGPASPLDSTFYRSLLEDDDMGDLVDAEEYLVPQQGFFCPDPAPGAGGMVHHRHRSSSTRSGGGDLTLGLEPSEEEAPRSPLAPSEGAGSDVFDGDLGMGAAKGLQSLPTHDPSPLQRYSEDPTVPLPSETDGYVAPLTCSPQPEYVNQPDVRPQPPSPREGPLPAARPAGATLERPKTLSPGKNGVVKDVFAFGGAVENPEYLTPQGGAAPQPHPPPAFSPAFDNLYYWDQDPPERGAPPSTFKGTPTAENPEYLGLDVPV

[3] = reduced viability of SK-BR-3 breast cancer cells – cell-based, 24 h, human, pilot screen (AID 572;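 active = viability at or below 10% of carrier control in both of two separate runs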;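 note: compound exposure lasted between 18 and 24 h rather than exactly 24 h; 100% = carrier-treated control wells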); details: SK-BR-3 viability, CellTiter-Glo luminescence, at 10 µM, stronger effect = lower value
[4] = HUVEC growth inhibition – cell-based, human, primary screen (AID 575;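 active = viability at or below 30% in both replicate assays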;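 note: 100% = median of untreated cell wells with 0.1% DMSO on each plate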); details: HUVEC proliferation, CellTiter-Glo luminescence, 72 h; at 10 µM; stronger effect = lower value
[5] = H69AR cell proliferation blockers – human, duplicate replicates, primary screen (AID 580;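 active = viability at or under a set limit in both replicates, limit being median viability minus 3 SD, cut at about 48% in these data, passing the limit was not always enough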;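 note: 100% = mean luminescence of untreated wells and 0% = no signal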); details: H69AR lung tumor cells viability, ATP luminescence, 72 h; at 10 µM; stronger effect = lower value
[6] = MRP1 drug-resistance reversers in H69AR cells – cell-based, doxorubicin co-treatment, pilot screen (AID 601;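 active = viability loss from added drug above about 55%, and viability with drug at most 40%, in both replicates, limit read from the data, passing the limit was not always enough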); details: CellTiter-Glo, 72 h, at 10 µM; for differential viability (reversal): stronger effect = higher value
[7] = yeast transport mutant growth inhibition pilot in 384-well plates, post-Golgi transport modulator project (AID 636; in the data active = inhibition above about 31%); details: absorbance 615 nm, about 18 h, stronger effect = higher value
[8] = growth suppression of yeast trafficking mutant, preliminary HTS, modulators of trafficking downstream of Golgi apparatus project, 1536-format plate, OD 615 nm (AID 637; in the data active = inhibition above about 30%); details: yeast transport mutant growth, absorbance 615 nm, 18 h; stronger effect = higher value
[9] = S. cerevisiae growth inhibition in permissive medium (OD615), pilot counter-assay for S. cerevisiae lifespan shortening project, permissive growth control (AID 705;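 active = growth inhibition above 25% in both replicates, a cutoff set 3 SD above the mean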); details: OD615, 24 h, at 10 µM, stronger effect = higher value
[10] = S. cerevisiae growth inhibition in restrictive medium, OD615, pilot screen, restrictive growth control, yeast lifespan reduction project (AID 706;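 active = growth inhibition above a set limit, 3 SD over mean compound inhibition, in both replicates, cut at about 43% in these data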;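 note: modified DeaD lifespan yeast strain shifted to restrictive glucose medium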); details: OD615, 48 h, at 10 µM, stronger effect = higher value
[11] = doxorubicin toxicity protection in MRP-1 cells – H69AR cells, CellTiter-Glo, duplicate, MRP-1 activator project, pilot screen (AID 807;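 active = viability increase at or above a cutoff of the median across tested compounds plus 3 SD, cut at about 8.5% in these data, passing the limit was not always enough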;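 note: compound pretreatment 18-22 h then 72 h combined with doxorubicin; 0% = doxorubicin alone and 100% = vehicle without doxorubicin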); details: H69AR viability with doxorubicin, CellTiter-Glo luminescence; at 10 µM; stronger effect = higher value
[12] = viability of HCT116 without oncogenic beta-catenin – human colon tumor cells, pilot screen (AID 823); details: HCT116 beta-catenin knockout viability, CellTiter-Glo, 60 h; at 10 µM; stronger effect = lower value;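 note: 0% = wells killed by 20 µM Hyamine and 100% = untreated DMSO cell wells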
[13] = viability of PTEN-null HCT116 cells – cell-based, HCT116 clonal line, CellTiter-Glo, pilot screen (AID 824;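 active = viability at or below 27.92% in each of two runs, the all-compound median minus 4 SD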;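 note: 0% = 20 µM Hyamine control and 100% = vehicle cell control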); details: HCT116 PTEN-deleted viability, 60 h, at 10 µM, stronger effect = lower value
[14] = RAM pathway blockade in budding yeast – dse1pr::URA3 reporter, 5-FOA selection, pilot screen (AID 869;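 active = inhibition over a set limit, the all-compound mean plus 3 SD, in both replicate runs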;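 note: 0% = DMSO wells with no growth and 100% = 10 µM 1-NA-PP1 with full growth; RAM network block rescues cells from 5-FOA so hits raise OD615 growth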); details: S. cerevisiae dse1pr::URA3 5-FOA growth, OD615, 2 d; at 10 µM; stronger effect = higher value; strain carries analog-sensitive mutant Cbk1 kinase
[15] = RAM signaling pathway blockade in yeast – S. cerevisiae, Pdr1DBD-CYC8 efflux-inhibited sensitized strain, primary screen (AID 1298;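 active = RAM network inhibition above 8.4% in each of two replicates, 3 SD over the compound average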;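 note: 0% = DMSO untreated cells without growth and 100% = 10 µM 1-NA-PP1 full growth; higher means more yeast growth rescued from 5-FOA killing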); details: S. cerevisiae cbk1-as DSE1-URA3 strain, 5-FOA growth OD615, 2 d; at 50 µM; stronger effect = higher value
[16] = H69AR cells + 2 uM doxorubicin, measured here: viability with 2 uM doxorubicin, stronger effect = lower value
[17] = H69AR cells, compound alone cytotoxicity

SMILES | viability [1] [%] | Her2 level [2] | viability [3] | viability [4] | viability [5] | differential viability (reversal) ([6]; H69AR cells + 2 uM doxorubicin) | viability [6, 16] [%] | viability [6, 17] [%] | inhibition [7] | inhibition [8] | growth inhibition [9] | growth inhibition [10] | viability increase [11] | viability [12] | viability [13] | inhibition [14] | RAM network inhibition [15]
O=C(CC1Oc2ccc(Cl)cc2NC1=O)NC1CCCCCC1 (stereo not given) | 92.5 | 87.5% (inactive) | 92.5% (inactive) | 78.1% (inactive) | 88% (inactive) | -3.67% (inactive) | 91.6 | 88 | -1.47% (inactive) | 2.13% (inactive) | -4.77% (inactive) | -8.75% (inactive) | -1.05% (inactive) | 102% (inactive) | 102% (inactive) | 3.56% (inactive) | 4.95% (inactive)
Cc1cc(C)nc(/N=C2\NC(=O)CC(C(=O)O)N2c2ccc(Cl)cc2)n1 (stereo not given) | 106 | 100% (inactive) | 106% (inactive) | 88.7% (inactive) | 96% (inactive) | 3.08% (inactive) | 92.9 | 96 | -6.53% (inactive) | 5.17% (inactive) | 0.655% (inactive) | 5.68% (inactive) | 1.08% (inactive) | 99.5% (inactive) | 102% (inactive) | 1.93% (inactive) | 3.63% (inactive)
COc1ccccc1N1CCN(CC(O)c2ccc3cc[nH]c3c2)CC1 (stereo not given) | 99 | 112% (inactive) | 99% (inactive) | 95.6% (inactive) | 88.8% (inactive) | 11.4% (inactive) | 77.4 | 88.8 | -3.33% (inactive) | 2.46% (inactive) | 3.54% (inactive) | 5.26% (inactive) | -4.68% (inactive) | 60.7% (inactive) | 61.7% (inactive) | 1.87% (inactive) | 1.54% (inactive)
CSc1cccc(NC(=O)C2CCN(S(=O)(=O)c3ccc(F)cc3)CC2)c1 | 77.5 | 70.5% (inactive) | 77.5% (inactive) | 93.7% (inactive) | 84.4% (inactive) | -0.92% (inactive) | 85.3 | 84.4 | -7.57% (inactive) | -6.23% (inactive) | -1.68% (inactive) | -13.7% (inactive) | -4.63% (inactive) | 64.3% (inactive) | 62% (inactive) | 1.71% (inactive) | 7.8% (inactive)
CCCNC(=O)C1CCN(S(=O)(=O)c2ccc3nc4c(c(C(=O)O)c3c2)CCCCC4)CC1 | 99 | 92% (inactive) | 99% (inactive) | 105% (inactive) | 98.7% (inactive) | 2.09% (inactive) | 96.6 | 98.7 | -1.87% (inactive) | 8.36% (inactive) | 2.08% (inactive) | -0.39% (inactive) | 1.14% (inactive) | 108% (inactive) | 103% (inactive) | 2.09% (inactive) | 7.93% (inactive)
CCOC(=O)Cc1ccc(NS(=O)(=O)c2ccc(SC)cc2)cc1 | 89 | 88% (inactive) | 89% (inactive) | 67.9% (inactive) | 86.7% (inactive) | 3.83% (inactive) | 82.8 | 86.7 | -5.54% (inactive) | -5.08% (inactive) | 6.06% (inactive) | -1.98% (inactive) | -4.85% (inactive) | 94.4% (inactive) | 88.1% (inactive) | 0.825% (inactive) | 2.83% (inactive)
CC1CCc2nn(CC(=O)Nc3ccc(F)cc3F)cc2C1 (stereo not given) | 108 | 97.5% (inactive) | 108% (inactive) | 100% (inactive) | 104% (inactive) | 14.7% (inactive) | 89.5 | 104 | -0.93% (inactive) | -6.72% (inactive) | -2.97% (inactive) | -12.2% (inactive) | 1.3% (inactive) | 97.8% (inactive) | 98.3% (inactive) | 2.21% (inactive) | -0.77% (inactive)
c1ccc(N2CCN(Cc3cn4cccnc4n3)CC2)cc1 | 98 | 94% (inactive) | 98% (inactive) | 97.2% (inactive) | 97.6% (inactive) | 3.72% (inactive) | 93.9 | 97.6 | -2% (inactive) | -6.07% (inactive) | -10.3% (inactive) | -6.25% (inactive) | 1.38% (inactive) | 98% (inactive) | 95.1% (inactive) | 0.465% (inactive) | 6.85% (inactive)
O=C(O)C1CC(=O)N(CCOc2ccccc2)C1 (stereo not given) | 105 | 126% (inactive) | 105% (inactive) | 111% (inactive) | 93.9% (inactive) | -3.07% (inactive) | 97 | 93.9 | -3.51% (inactive) | -2.62% (inactive) | 2.4% (inactive) | 3.82% (inactive) | 0.57% (inactive) | 102% (inactive) | 100% (inactive) | 0.69% (inactive) | 1.17% (inactive)
C=CCOC(=O)COc1ccc2c(C)c(C)c(=O)oc2c1C | 106 | 92.5% (inactive) | 106% (inactive) | 97.9% (inactive) | 125% (inactive) | 19.5% (inactive) | 106 | 125 | -0.81% (inactive) | -3.49% (inactive) | -18.3% (inactive) | -15.6% (inactive) | 2.23% (inactive) | 101% (inactive) | 95.9% (inactive) | 1% (inactive) | 2.98% (inactive)
